Only some compounds are listed: those with a hit (about 2.9% of all), similar ones and a draw of the others.
ABCB6 inh MLPCN: human ABCB6 transporter inhibition; Q9NP58; K562-ABCB6 porphyrin accumulation, flow cytometry, 1 h; active compounds read low; fluorescence ratio to DMSO, % at 10 µM; actives 0.19% (n = 360,000);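 active = fluorescence ratio to DMSO below 75%, the collection mean minus 3 SD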;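 also: signal is porphyrin accumulated inside mitochondria; lower ratio means ABCB6 inhibition with less porphyrin fluorescence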
MEKK2wt PB1 HTS: raises or lowers MEK5 binding to wildtype human MEKK2 PB1 domain; Q9Y2U5; bead flow cytometry, Alexa488-MEK5 binding to MEKK2 WT; actives lie on both sides; AID 1531; actives 1.1% (n = 290,000); binding response (% of control), % at 10 µM; in the data active = binding response below about 67% or above about 130%
MEKK2mut PB1 HTS: signal of MEK5 binding to mutant human MEKK2 PB1 domain | bead flow cytometry, Alexa488-MEK5 binding to MEKK2 mutant | percent response, % at 10 µM | actives 0.35% (n = 290,000) | AID 1530; in the data active = percent response above about 24%, passing the limit was not always enough
CRFBP-R2 agonist: agonists of human CRF-binding protein/CRF-R2 receptor complex | HEK293 CRF-R2/CRF-BP, calcium dye fluorescence (FLIPR); percent of saturating CRF peptide response | activation, % at 13.2 µM | actives 0.46% (n = 350,000) | AID 588473;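 active = activation of at least 50%, plus an integration ratio under a set limit after plate pattern correction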
CRFR2-BP antag: CRF-BP/CRF-R2 complex antagonism; HEK293 CRF-R2/CRF-BP, CRF-induced calcium fluorescence; inhibition, % at 11.8 µM; actives 0.59% (n = 350,000);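 active = inhibition of the ligand-induced calcium signal above about 50% at the single tested concentration, limit read from the data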
MEKK3 PB1 HTS: modulators (inhibitors or enhancers) of MEK5 binding to human MEKK3 PB1 domain; Q99759; bead-based flow cytometry, Alexa488-MEK5 binding to MEKK3; actives lie on both sides; 0 = blocked by unlabeled MEK5, 100 = vehicle; binding response (% of control), % at 10 µM; actives 1.4% (n = 290,000);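 active = binding response more than 3 SD above or below the average of its plate-row segment, actives on both sides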;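 also: Alexa488 bead fluorescence after subtracting the streptavidin-only scavenger bead signal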
Target sequence (Q99759 whole entry, looked up, the tested form may be a part): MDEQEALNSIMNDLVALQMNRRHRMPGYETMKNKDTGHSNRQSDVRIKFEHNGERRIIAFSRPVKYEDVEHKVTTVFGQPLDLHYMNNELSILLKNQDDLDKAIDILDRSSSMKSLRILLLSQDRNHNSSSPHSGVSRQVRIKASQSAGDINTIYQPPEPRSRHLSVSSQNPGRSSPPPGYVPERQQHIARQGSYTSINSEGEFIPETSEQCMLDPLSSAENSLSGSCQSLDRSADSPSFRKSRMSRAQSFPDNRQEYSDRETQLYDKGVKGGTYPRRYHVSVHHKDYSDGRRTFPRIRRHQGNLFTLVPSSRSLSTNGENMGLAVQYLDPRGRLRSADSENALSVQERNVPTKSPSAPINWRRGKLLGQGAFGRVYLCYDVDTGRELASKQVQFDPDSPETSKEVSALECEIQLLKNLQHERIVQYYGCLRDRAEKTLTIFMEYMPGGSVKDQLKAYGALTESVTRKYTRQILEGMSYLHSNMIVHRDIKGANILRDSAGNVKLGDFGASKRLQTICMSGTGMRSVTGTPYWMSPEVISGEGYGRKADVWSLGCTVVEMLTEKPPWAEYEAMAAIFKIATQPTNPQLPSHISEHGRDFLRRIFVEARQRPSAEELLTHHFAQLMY
MEKK2wt confirm: raises or lowers MEK5 binding to wildtype human MEKK2, retest; binding response (% of control), % at 10 µM; bead flow cytometry, Alexa488-MEK5 binding to MEKK2 WT; actives lie on both sides; actives 2.4% (n = 5,900); shares compounds with MEKK3 PB1 HTS; AID 1892; in the data active = binding response below about 16% or above about 210%; inactive = in between
MEKK2mut-MEK5: signal of MEK5 binding to mutant human MEKK2, retest. actives 2% (n = 5,900). percent response, % at 10 µM. AID 1893. bead flow cytometry, Alexa488-MEK5 binding to MEKK2 mutant. shares compounds with MEKK3 PB1 HTS; in the data active = percent response mostly above about 71%, no sharp cut-off; inactive = mostly below about 38%;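 also: higher means compound restores mutant binding toward wildtype level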
MEKK3-MEK5 inh: confirmation of inhibitors of MEK5 binding to human MEKK3 | shares compounds with MEKK3 PB1 HTS | bead flow cytometry, Alexa488-MEK5 binding to MEKK3; active compounds read low | binding response (% of control), % at 10 µM | actives 1.8% (n = 5,900);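 active = binding response below 72% of control, or above a set upper limit, though filed actives all read lower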;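 also: lower values mean stronger disruption of MEK5 binding to MEKK3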
Each line names hits and unclear results; the compound was inactive in the other large screens (follow-up assays come after a bar, where shown); [ ] = remark or other dose.

CC(C)(C)c1nnc(N/N=C/c2cc(Br)ccc2O)n(N)c1=O	MEKK3 PB1 HTS 142 | MEKK2wt confirm inactive | MEKK2mut-MEK5 inactive | MEKK3-MEK5 inh inactive
CC(C)C[C@H]1CN=C(Nc2ccccc2)N1CCCC1CCCCC1	MEKK2mut PB1 HTS 24 | MEKK2wt confirm inactive | MEKK2mut-MEK5 inactive | MEKK3-MEK5 inh inactive
COC(=O)c1ccc(N2CCN(S(=O)(=O)c3ccc(Br)cc3)CC2)c([N+](=O)[O-])c1	MEKK3 PB1 HTS 129 | MEKK2wt confirm inactive | MEKK2mut-MEK5 inactive | MEKK3-MEK5 inh inactive
COc1nc(N(C)C)nc(-n2nnc(C(C)=O)c2C)n1	MEKK2wt PB1 HTS 1.0[inhibitor], MEKK3 PB1 HTS 2.0[inhibitor] | MEKK2wt confirm inactive | MEKK2mut-MEK5 inactive | MEKK3-MEK5 inh inactive
Cc1cccc(C(=O)OCC(=O)N(C)c2ccccc2)c1C	none
CCN1CCN(Cc2c(O)ccc3c2O/C(=C\C=C\c2ccccc2OC)C3=O)CC1	CRFBP-R2 agonist 74, MEKK3 PB1 HTS 133 | MEKK2wt confirm inactive | MEKK2mut-MEK5 inactive | MEKK3-MEK5 inh inactive
Cc1cccc(NC(=O)C2=C(O)c3ccccc3N(C)S2(=O)=O)c1	none
COc1ccc(OC)c(NS(=O)(=O)c2ccc3c(c2)C(C)(C)C(=O)N3C)c1	none
CC[C@]12c3[nH]c4ccc(OC)cc4c3CCN1C(=O)C(CC(=O)NCCN1CCOCC1)C[C@@H]2C(=O)N1CCN(C(=O)c2ccco2)CC1 (stereo not given in full)	none (no result: MEKK2wt PB1 HTS, MEKK2mut PB1 HTS, MEKK3 PB1 HTS)
CCOc1ccc(CNC(=O)Cn2ccc3cc(S(=O)(=O)N4CCCC4)ccc32)cc1	none
O=C(NCCC(=O)N(Cc1ccco1)Cc1cccs1)c1ccc(Br)cc1	none (no result: MEKK2wt PB1 HTS, MEKK2mut PB1 HTS, MEKK3 PB1 HTS)
Nc1nc(NCCO)nc(N2CCCCCC2)c1[N+](=O)[O-]	none
COCc1cc(C)n(CC(=O)Nc2ccc(N3CCOCC3)cc2)c(=O)c1C#N	none (no result: MEKK2wt PB1 HTS, MEKK2mut PB1 HTS, MEKK3 PB1 HTS)
C(=NN1CCCCCC1)c1ccc2c(c1)OCO2	none (no result: MEKK2wt PB1 HTS, MEKK2mut PB1 HTS, MEKK3 PB1 HTS)
Cc1cccc(C)c1NC(=S)N(Cc1ccco1)C1CCN(C(C)C)CC1	MEKK3 PB1 HTS 128 | MEKK2wt confirm inactive | MEKK2mut-MEK5 inactive | MEKK3-MEK5 inh inactive
Cc1cc(C(=O)COC(=O)Cc2n[nH]c(=O)c3ccccc23)c(C)n1-c1ccc2c(c1)OCCO2	MEKK3 PB1 HTS 135.0 | MEKK2wt confirm inactive | MEKK2mut-MEK5 inactive | MEKK3-MEK5 inh inactive
COC(=O)c1ccccc1-c1cn(C)c2ccccc2c1=O	none
CCOc1ccc(Nc2c3ccccc3nc3ccccc23)cc1	MEKK2wt PB1 HTS 149 | MEKK2wt confirm inactive | MEKK2mut-MEK5 inactive | MEKK3-MEK5 inh inactive
CCOc1cc(/C=N/NC(=O)CSc2nnc(C)s2)ccc1OCc1ccccc1Cl	MEKK3 PB1 HTS 132 | MEKK2wt confirm inactive | MEKK2mut-MEK5 inactive | MEKK3-MEK5 inh inactive
COc1ccc2c(CSc3nc4nc(C)cc(C)n4n3)cc(=O)oc2c1	MEKK3 PB1 HTS 122.0 | MEKK2wt confirm inactive | MEKK2mut-MEK5 inactive | MEKK3-MEK5 inh inactive
O=C(Nc1ccccc1F)C(=O)c1cn(CC(=O)N2CCCCC2)c2ccccc12	MEKK3 PB1 HTS 44[inhibitor] | MEKK2wt confirm inactive | MEKK2mut-MEK5 inactive | MEKK3-MEK5 inh inactive
Cc1ccc(N2CC(C(=O)N/N=C/c3sccc3C)CC2=O)cc1 (stereo not given)	MEKK3 PB1 HTS 135 | MEKK2wt confirm inactive | MEKK2mut-MEK5 inactive | MEKK3-MEK5 inh inactive
NC(=S)N1N=C(c2ccccc2)CC1=O	none (no result: MEKK2wt PB1 HTS, MEKK2mut PB1 HTS, MEKK3 PB1 HTS)
Cc1ccc(CSc2nnc3ccc(-c4ccncc4)nn23)cc1	MEKK3 PB1 HTS 63[inhibitor] | MEKK2wt confirm inactive | MEKK2mut-MEK5 inactive | MEKK3-MEK5 inh inactive
O=C(CNC1C(=O)Nc2ccccc21)Sc1ccccc1 (stereo not given)	MEKK2wt PB1 HTS 3.0[inhibitor], MEKK3 PB1 HTS 2.0[inhibitor] | MEKK2wt confirm inactive | MEKK2mut-MEK5 inactive | MEKK3-MEK5 inh inactive
CCN(CC)c1ccc(C(=C2C=CC(=[N+](CC)CC)C=C2)c2ccc(N(CC)CC)cc2)cc1	none (no result: MEKK2wt PB1 HTS, MEKK2mut PB1 HTS, MEKK3 PB1 HTS)
COc1ccc(CNc2ccccc2SC)cc1OC	none
CS(=O)(=O)N(CC(=O)NCc1ccc2c(c1)OCO2)C1CCCCC1	MEKK3 PB1 HTS 136 | MEKK2wt confirm inactive | MEKK2mut-MEK5 inactive | MEKK3-MEK5 inh inactive
Cn1nc([N+](=O)[O-])c(C(C#N)c2ccccn2)c(Cl)c1=O (stereo not given)	none
CCn1c(SCC(=O)NC)nnc1C(C)C	none
CCN1CCN(Cc2c(O)ccc3c(=O)c(-c4ccccc4OC)coc23)CC1	none
O=C(Oc1ccc(N(Cc2cccs2)C2=NS(=O)(=O)c3ccccc32)cc1)c1ccc(Cl)cc1	none
C1CCC(C(CC2CCCCN2)C2CCCCC2)CC1 (stereo not given)	MEKK2wt PB1 HTS 171 | MEKK2wt confirm inactive | MEKK2mut-MEK5 inactive | MEKK3-MEK5 inh inactive
N#C/C(=C/c1ccc(-c2ccc(S(N)(=O)=O)cc2)o1)c1nc2ccccc2s1	MEKK2wt PB1 HTS 28.0[inhibitor], CRFBP-R2 agonist 203.3, MEKK3 PB1 HTS 63.0[inhibitor] | MEKK2wt confirm inactive | MEKK2mut-MEK5 inactive | MEKK3-MEK5 inh inactive
COc1ccc(CCNC(=O)/C(=C/c2cccnc2)NC(=O)c2ccccc2)cc1	MEKK3 PB1 HTS 128.0 | MEKK2wt confirm inactive | MEKK2mut-MEK5 inactive | MEKK3-MEK5 inh inactive
O=[N+]([O-])c1cccc(-c2nnc3ccc4ccccc4n23)c1	none
O=C(COC(=O)CCc1c[nH]c2ccccc12)NCc1ccc(Cl)cc1	MEKK2wt PB1 HTS 2.0[inhibitor], MEKK3 PB1 HTS 2.0[inhibitor] | MEKK2wt confirm inactive | MEKK2mut-MEK5 inactive | MEKK3-MEK5 inh inactive
CCCCCc1cc(=O)oc2c(C(CCN(CC)CC)c3ccc(OC)cc3)c(OC)cc(OC)c12 (stereo not given)	MEKK2wt PB1 HTS 182, MEKK2mut PB1 HTS 29 | MEKK2wt confirm inactive | MEKK2mut-MEK5 inactive | MEKK3-MEK5 inh inactive
COc1ccccc1N(CC(=O)NCC1CCCO1)C(=O)CNS(=O)(=O)c1ccc(Cl)cc1 (stereo not given)	MEKK3 PB1 HTS 128 | MEKK2wt confirm inactive | MEKK2mut-MEK5 inactive | MEKK3-MEK5 inh inactive
Cc1cccnc1C(NC(=O)C1CCN(CCOc2ccc(F)cc2)CC1)c1ccc(F)cc1 (stereo not given)	none (no result: MEKK2wt PB1 HTS, MEKK2mut PB1 HTS, CRFBP-R2 agonist, CRFR2-BP antag, MEKK3 PB1 HTS)

Screening data (PubChem BioAssay)
